# Laboratory results published in PubChem BioAssay (NCATS).
# Unmarked numbers belong to inactive results. Calls come from the whole dose curve; as a rule, active = well fitted curve in the direction sought with a large enough effect; inconclusive = small, poorly fitted or top-dose-only effect, or effect the other way, or another doubt; inactive = no such curve, though single readings can be large or run the other way.
# Assay: qHTS for inhibitors of adenylyl cyclases using a fission yeast platform: a pilot screen against the NCATS LOPAC library (AID 1347410);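 note: plate controls were DMSO vehicle for no effect and DPI positive control for full effect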
# Conditions: S. pombe CHP2027, fbp1-GFP fluorescence, 18 h, yeast expressing mammalian AC9 and human GNAS; series mostly up to 57.5 µM; activity, positive = inhibition (GFP gain): at the top concentration
# Procedure, shortened: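 S. pombe CHP2027 (AC9-GNAS-PDE4D2) carrying a PKA-repressed fbp1-GFP reporter was exposed to LOPAC compounds (final up to 57 µM) for 18 h at 30C in the dark, in EMM with histidine, lysine and uracil; GFP gain-of-signal read by laser scanning cytometry.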
row,Structure (SMILES),"activity, positive = inhibition (GFP gain) [%]"
1,c1ccc(C2CN3CCSC3=N2)cc1 (stereo not drawn),-0.438
2,O=c1cc(-c2ccccc2)[nH]c2nc(Cl)ccc12,-0.438
3,COc1cc(C(O)C(=O)O)ccc1O (stereo not drawn),-0.438
4,CC(C)[C@@H]1CC[C@@H](C)C[C@@H]1P(=O)(c1ccccc1)c1ccccc1,0.188
5,Fc1ccc(CN(C2=NCCN2)c2c(Cl)cccc2Cl)cc1,3.74
6,N#Cc1cc([N+](=O)[O-])c2sc(C(N)=O)[n+]([O-])c2c1,-0.438
7,N[C@H](C(=O)O)[C@H](Cc1ccccc1)C(=O)O,-0.438
8,Nc1ccc(-c2ccc3ccccc3n2)cc1,1.06
9,CN1CCCC1CCOC(C)(c1ccccc1)c1ccc(Cl)cc1 (stereo not drawn),-0.438
10,O=C(O)c1ccccc1Nc1cccc(OCc2ccc3ccccc3n2)c1,0.165
11,O=C(O)C1=CC(=C(c2ccc(O)c(C(=O)O)c2)c2ccc(O)c(C(=O)O)c2)C=CC1=O,-0.438
12,O=c1ccn([C@@H]2O[C@H](COP(=O)(O)OP(=O)(O)O)[C@@H](O)[C@H]2O)c(=O)[nH]1,-0.438
13,CC[C@H](NC(=O)c1c(C)c(-c2ccccc2)nc2ccccc12)c1ccccc1,-0.438
14,O=[N+]([O-])c1cccc2cn[nH]c12,1.51
15,Cn1c(=O)c2[nH]c(-c3ccc(S(=O)(=O)O)cc3)nc2n(C)c1=O,0.0997
16,CCCCCCCCCCCCCCSCC(=O)O,-0.438
17,Nc1nc2ccc(Cl)cc2c2nc(-c3ccco3)nn12,-0.438
18,O=C(O)C1=CCCN(CCON=C(c2ccccc2)c2ccccc2)C1,-0.0209
19,CC(N)=NCCCC[C@@H](N)C(=O)O,0.211

row,Structure (SMILES),"activity, positive = inhibition (GFP gain) [%]"
1,CN(C)C(=O)/N=N/C(=O)N(C)C,-0.438
2,O=C1Cc2c([nH]c3ccc(Br)cc23)-c2ccccc2N1,0.114
3,CC1=C(C(=O)O)N2C(=O)[C@@H](NC(=O)C(N)C3=CCC=CC3)[C@H]2SC1 (stereo partly drawn),-0.438
4,NC(=O)CC[C@H](N)C(=O)O,-0.438
5,COc1cc(/C=C(\C#N)C(=O)Nc2nnc(C(F)(F)F)s2)ccc1OCc1ccc(C(F)(F)F)cc1C(F)(F)F,-0.438
6,c1ccc(C(NCc2cccnc2)(c2ccccc2)c2ccccc2)cc1,-0.438
7,O=c1onc2n1-c1cc(Br)ccc1OC2,0.0951
8,CCCOC(=O)c1c(-c2ccccc2)nc(CC)c(C(=O)SCC)c1CCC,-0.438
9,COc1cc(CNC(=O)CCCCCCC(C)C)ccc1O,-0.438
10,NCC(O)(CS(=O)(=O)O)c1ccc(Cl)cc1 (stereo not drawn),0.29
11,O=C(OCCN1CCOCC1)C1(c2ccccc2)CCCCC1,-0.438
12,Cc1ccc2c(c1)C(N1CCN(C)CC1)=Nc1cccnc1N2,-0.058
13,O=c1cc(-c2ccccc2F)[nH]c2cc3c(cc12)OCO3,-0.438
14,CC(=O)O[C@H]1CC2(C)[C@@H](C[C@@H](O)[C@H]3[C@@]4(C)CC[C@@H](O)[C@@H](C)[C@@H]4CC[C@@]32C)C1=C(CCC=C(C)C)C(=O)O (stereo partly drawn),-0.438
15,CN1CCN(c2nc3cc(C(F)(F)F)ccc3n3cccc23)CC1,0.647
16,Cn1c(=O)c2c(nc(/C=C/c3cccc(Cl)c3)n2C)n(C)c1=O,-0.0673
17,CC1CCN(CC[C@H]2CCCN2S(=O)(=O)c2cccc(O)c2)CC1,-0.438
18,Nc1ccc(N2C(=O)c3ccccc3C2=O)c(Cl)c1,-0.438
19,O=c1[nH]ccc2c(O)cccc12,-0.141
